How the values were obtained:
Test in all cases: DAPPL (digital affinity profiling via proximity ligation, sequencing); 10 mM Tris-HCl pH 7.5, 50 mM NaCl, 1 mM DTT, 4% glycerol, room temperature, 30 min; GST-TFs on glutathione beads, 16-mer random dsDNA library, 0.1% formaldehyde crosslink after washing; high values mean tight binding
Settings in all cases: protein: recombinant; tags: N-terminal GST; dsDNA, one strand shown
[1] = biological target: T1, FLI1 (Homo sapiens, UniProt Q01543 1-452)
T1 sequence: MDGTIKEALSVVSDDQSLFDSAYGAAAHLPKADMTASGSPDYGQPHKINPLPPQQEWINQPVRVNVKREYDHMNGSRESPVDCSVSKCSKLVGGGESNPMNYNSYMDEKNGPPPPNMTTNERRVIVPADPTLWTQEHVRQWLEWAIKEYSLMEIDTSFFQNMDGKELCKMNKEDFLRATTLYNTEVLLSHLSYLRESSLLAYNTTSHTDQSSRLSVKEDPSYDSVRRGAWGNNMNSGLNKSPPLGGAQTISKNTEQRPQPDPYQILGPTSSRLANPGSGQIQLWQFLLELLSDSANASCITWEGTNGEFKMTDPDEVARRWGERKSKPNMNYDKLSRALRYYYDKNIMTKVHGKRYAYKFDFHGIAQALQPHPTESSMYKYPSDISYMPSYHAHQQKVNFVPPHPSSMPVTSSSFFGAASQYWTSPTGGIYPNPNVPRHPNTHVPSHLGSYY
In short: (§1)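 GST fusions of human transcription factors were expressed in yeast and captured with glutathione beads. Once given DNA barcodes and pooled alongside a tag-only sample, they were incubated for 30 min at room temperature with 200 nmole of a random double-stranded 16-mer DNA library in Tris/NaCl/DTT/glycerol buffer, then washed, crosslinked (0.1% formaldehyde), proximity-ligated, PCR-amplified and sequenced on an Illumina NextSeq500. The binding signal of each hexamer is its read frequency for a factor divided by its frequency for the tag-only sample.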

[2] = biological target: T2, ELK1 (Homo sapiens, UniProt P19419 1-428)
T2 sequence: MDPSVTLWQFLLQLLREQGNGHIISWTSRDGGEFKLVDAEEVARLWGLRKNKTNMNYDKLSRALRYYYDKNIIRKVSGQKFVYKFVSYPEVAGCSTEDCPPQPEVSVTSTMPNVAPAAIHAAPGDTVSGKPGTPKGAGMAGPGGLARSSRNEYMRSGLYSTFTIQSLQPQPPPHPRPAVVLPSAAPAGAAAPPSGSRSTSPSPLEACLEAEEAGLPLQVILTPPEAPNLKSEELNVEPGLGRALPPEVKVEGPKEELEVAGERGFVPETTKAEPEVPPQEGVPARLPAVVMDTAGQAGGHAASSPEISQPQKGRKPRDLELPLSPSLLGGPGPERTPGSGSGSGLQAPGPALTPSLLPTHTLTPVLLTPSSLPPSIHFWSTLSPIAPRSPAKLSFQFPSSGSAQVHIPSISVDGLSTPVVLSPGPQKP
In short: as §1

[3] = biological target: T3, GABPA (Homo sapiens, UniProt Q06546 1-454)
T3 sequence: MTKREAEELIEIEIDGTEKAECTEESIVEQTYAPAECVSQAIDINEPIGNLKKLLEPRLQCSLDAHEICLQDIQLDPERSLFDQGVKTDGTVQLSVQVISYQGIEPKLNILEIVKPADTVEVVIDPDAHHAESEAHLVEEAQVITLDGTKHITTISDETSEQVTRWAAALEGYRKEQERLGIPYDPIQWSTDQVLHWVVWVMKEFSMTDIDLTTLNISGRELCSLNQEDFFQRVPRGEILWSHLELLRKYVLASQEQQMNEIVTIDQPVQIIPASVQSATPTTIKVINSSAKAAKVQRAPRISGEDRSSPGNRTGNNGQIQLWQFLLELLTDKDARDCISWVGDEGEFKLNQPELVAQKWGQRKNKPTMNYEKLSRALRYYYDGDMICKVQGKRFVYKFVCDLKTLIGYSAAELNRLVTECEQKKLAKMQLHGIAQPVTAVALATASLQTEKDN
In short: as §1

[4] = biological target: T4, ERG (Homo sapiens, UniProt P11308 1-479)
T4 sequence: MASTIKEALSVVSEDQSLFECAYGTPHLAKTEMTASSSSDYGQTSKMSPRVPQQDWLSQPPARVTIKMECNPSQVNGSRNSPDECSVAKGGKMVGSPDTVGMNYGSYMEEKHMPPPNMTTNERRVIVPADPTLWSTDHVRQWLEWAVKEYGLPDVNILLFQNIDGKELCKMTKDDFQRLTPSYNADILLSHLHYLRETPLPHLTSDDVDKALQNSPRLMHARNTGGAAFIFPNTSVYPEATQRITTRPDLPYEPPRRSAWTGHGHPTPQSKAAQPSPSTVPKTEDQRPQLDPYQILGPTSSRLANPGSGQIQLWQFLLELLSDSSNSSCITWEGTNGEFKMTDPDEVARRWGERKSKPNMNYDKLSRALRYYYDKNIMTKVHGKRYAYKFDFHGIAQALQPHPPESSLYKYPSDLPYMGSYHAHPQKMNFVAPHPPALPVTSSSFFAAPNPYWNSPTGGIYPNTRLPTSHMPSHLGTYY
In short: as §1

[5] = biological target: ELF1 (Homo sapiens, UniProt P32519 1-619)
Chain of ELF1 (P32519 whole entry): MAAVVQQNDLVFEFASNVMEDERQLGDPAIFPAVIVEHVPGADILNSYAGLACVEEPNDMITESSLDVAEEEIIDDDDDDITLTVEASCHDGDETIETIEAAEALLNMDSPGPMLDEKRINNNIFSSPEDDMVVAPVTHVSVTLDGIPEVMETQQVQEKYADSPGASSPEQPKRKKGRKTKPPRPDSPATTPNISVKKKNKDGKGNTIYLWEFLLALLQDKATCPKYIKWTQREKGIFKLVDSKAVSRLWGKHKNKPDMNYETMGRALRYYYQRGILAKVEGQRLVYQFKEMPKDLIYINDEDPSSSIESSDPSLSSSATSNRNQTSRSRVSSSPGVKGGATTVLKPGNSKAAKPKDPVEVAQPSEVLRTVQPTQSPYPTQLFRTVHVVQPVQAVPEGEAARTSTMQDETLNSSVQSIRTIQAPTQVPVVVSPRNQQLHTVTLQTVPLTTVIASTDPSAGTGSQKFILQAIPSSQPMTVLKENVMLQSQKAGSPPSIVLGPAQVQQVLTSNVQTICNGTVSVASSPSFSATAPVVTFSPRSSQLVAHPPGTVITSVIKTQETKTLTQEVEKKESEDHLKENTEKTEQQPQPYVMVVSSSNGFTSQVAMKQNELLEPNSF
In short: as §1

[6] = biological target: T5, EHF (Homo sapiens, UniProt Q9NZC4 1-300)
T5 sequence: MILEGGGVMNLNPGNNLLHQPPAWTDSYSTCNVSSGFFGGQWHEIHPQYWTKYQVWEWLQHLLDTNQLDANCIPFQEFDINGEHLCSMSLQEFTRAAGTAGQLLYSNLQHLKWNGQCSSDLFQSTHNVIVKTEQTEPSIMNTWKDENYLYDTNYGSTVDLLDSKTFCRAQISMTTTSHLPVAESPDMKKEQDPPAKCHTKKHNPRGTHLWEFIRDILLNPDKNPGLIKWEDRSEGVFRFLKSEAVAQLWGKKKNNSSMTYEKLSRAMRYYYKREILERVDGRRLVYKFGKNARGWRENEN
In short: as §1

[7] = biological target: SPI1 (Homo sapiens, UniProt P17947 1-270)
In short: as §1

[8] = biological target: SPIB (Homo sapiens, UniProt Q01892 1-262)
Chain of SPIB (Q01892 whole entry): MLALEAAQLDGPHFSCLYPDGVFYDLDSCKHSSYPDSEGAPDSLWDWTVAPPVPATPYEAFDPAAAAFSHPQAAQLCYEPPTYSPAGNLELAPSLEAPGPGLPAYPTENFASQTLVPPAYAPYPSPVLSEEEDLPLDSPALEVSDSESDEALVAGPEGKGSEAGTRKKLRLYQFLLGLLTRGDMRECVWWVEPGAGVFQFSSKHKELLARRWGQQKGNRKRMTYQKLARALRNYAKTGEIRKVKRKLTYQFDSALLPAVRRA
In short: as §1

[9] = biological target: T6, ELK3 (Homo sapiens, UniProt P41970 1-407)
T6 sequence: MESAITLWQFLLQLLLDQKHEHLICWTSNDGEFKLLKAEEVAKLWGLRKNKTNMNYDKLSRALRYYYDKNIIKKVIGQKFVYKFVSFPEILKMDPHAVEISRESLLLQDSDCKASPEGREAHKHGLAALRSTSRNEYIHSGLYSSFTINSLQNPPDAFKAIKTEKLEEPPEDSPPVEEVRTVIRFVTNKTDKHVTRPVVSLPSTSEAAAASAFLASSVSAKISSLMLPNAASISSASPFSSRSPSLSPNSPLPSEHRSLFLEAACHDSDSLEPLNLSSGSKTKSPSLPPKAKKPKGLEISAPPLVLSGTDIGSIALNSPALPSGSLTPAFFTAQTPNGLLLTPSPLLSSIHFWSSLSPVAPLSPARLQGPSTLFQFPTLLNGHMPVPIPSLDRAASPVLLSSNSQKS
In short: as §1

Sequence	binding signal [1]	binding signal [2]	binding signal [3]	binding signal [4]	binding signal [5]	binding signal [6]	binding signal [7]	binding signal [8]	binding signal [9]
ATTGCC	1.28 fold enrichment (6-mer frequency, TF over GST control)	1.27 fold enrichment (6-mer frequency, TF over GST control)	1.28 fold enrichment (6-mer frequency, TF over GST control)	1.14 fold enrichment (6-mer frequency, TF over GST control)	1.21 fold enrichment (6-mer frequency, TF over GST control)	1.24 fold enrichment (6-mer frequency, TF over GST control)	1.15 fold enrichment (6-mer frequency, TF over GST control)	1.26 fold enrichment (6-mer frequency, TF over GST control)	1.15 fold enrichment (6-mer frequency, TF over GST control)
TCTGTA	1.23 fold enrichment (6-mer frequency, TF over GST control)	1.19 fold enrichment (6-mer frequency, TF over GST control)	1.2 fold enrichment (6-mer frequency, TF over GST control)	1.11 fold enrichment (6-mer frequency, TF over GST control)	1.18 fold enrichment (6-mer frequency, TF over GST control)	1.15 fold enrichment (6-mer frequency, TF over GST control)	1.16 fold enrichment (6-mer frequency, TF over GST control)	1.19 fold enrichment (6-mer frequency, TF over GST control)	1.2 fold enrichment (6-mer frequency, TF over GST control)
CCTATT	1.47 fold enrichment (6-mer frequency, TF over GST control)	1.55 fold enrichment (6-mer frequency, TF over GST control)	1.49 fold enrichment (6-mer frequency, TF over GST control)	1.53 fold enrichment (6-mer frequency, TF over GST control)	1.56 fold enrichment (6-mer frequency, TF over GST control)	1.64 fold enrichment (6-mer frequency, TF over GST control)	1.55 fold enrichment (6-mer frequency, TF over GST control)	1.44 fold enrichment (6-mer frequency, TF over GST control)	1.4 fold enrichment (6-mer frequency, TF over GST control)
TGCCCC	1.13 fold enrichment (6-mer frequency, TF over GST control)	1.2 fold enrichment (6-mer frequency, TF over GST control)	1.27 fold enrichment (6-mer frequency, TF over GST control)	1.28 fold enrichment (6-mer frequency, TF over GST control)	1.27 fold enrichment (6-mer frequency, TF over GST control)	1.32 fold enrichment (6-mer frequency, TF over GST control)	1.31 fold enrichment (6-mer frequency, TF over GST control)	1.13 fold enrichment (6-mer frequency, TF over GST control)	1.18 fold enrichment (6-mer frequency, TF over GST control)
ACCGGA	2.87 fold enrichment (6-mer frequency, TF over GST control)	3.55 fold enrichment (6-mer frequency, TF over GST control)	2.66 fold enrichment (6-mer frequency, TF over GST control)	3.94 fold enrichment (6-mer frequency, TF over GST control)	2.87 fold enrichment (6-mer frequency, TF over GST control)	3.2 fold enrichment (6-mer frequency, TF over GST control)	3.17 fold enrichment (6-mer frequency, TF over GST control)	3.16 fold enrichment (6-mer frequency, TF over GST control)	3.55 fold enrichment (6-mer frequency, TF over GST control)
GCATTC	1.15 fold enrichment (6-mer frequency, TF over GST control)	1.16 fold enrichment (6-mer frequency, TF over GST control)	1.18 fold enrichment (6-mer frequency, TF over GST control)	1.12 fold enrichment (6-mer frequency, TF over GST control)	1.13 fold enrichment (6-mer frequency, TF over GST control)	1.07 fold enrichment (6-mer frequency, TF over GST control)	1.15 fold enrichment (6-mer frequency, TF over GST control)	1.12 fold enrichment (6-mer frequency, TF over GST control)	1.03 fold enrichment (6-mer frequency, TF over GST control)
TGCCGC	1.33 fold enrichment (6-mer frequency, TF over GST control)	1.3 fold enrichment (6-mer frequency, TF over GST control)	1.33 fold enrichment (6-mer frequency, TF over GST control)	1.24 fold enrichment (6-mer frequency, TF over GST control)	1.28 fold enrichment (6-mer frequency, TF over GST control)	1.28 fold enrichment (6-mer frequency, TF over GST control)	1.37 fold enrichment (6-mer frequency, TF over GST control)	1.36 fold enrichment (6-mer frequency, TF over GST control)	1.26 fold enrichment (6-mer frequency, TF over GST control)
CATTCG	1.25 fold enrichment (6-mer frequency, TF over GST control)	1.11 fold enrichment (6-mer frequency, TF over GST control)	1.17 fold enrichment (6-mer frequency, TF over GST control)	1.21 fold enrichment (6-mer frequency, TF over GST control)	1.28 fold enrichment (6-mer frequency, TF over GST control)	1.08 fold enrichment (6-mer frequency, TF over GST control)	1.26 fold enrichment (6-mer frequency, TF over GST control)	1.15 fold enrichment (6-mer frequency, TF over GST control)	1.24 fold enrichment (6-mer frequency, TF over GST control)

Source: article PMC7862700, “An all-to-all approach to the identification of sequence-specific readers for epigenetic DNA modifications on cytosine”
